# Measurements from the supplement of paper PMC10646978.
# ± gives the standard deviation.
# Tests used:
# Conditions in all cases: modulator concentration 10 µM
# [1] = tested on: RAW-Dual (murine macrophage reporter line); assay: NF-kB reporter (SEAP) activity fold change vs agonist alone; higher = enhanced NF-kB activity
# In short: (§1)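 In 384-well plates holding 50 000 RAW-Dual murine macrophage reporter cells per well, compound at 10 μM final was pre-incubated for 1 hour at 37 °C, after which a PRR agonist was added overnight. Supernatant SEAP read with QUANTI-Blue at 620 nm absorbance reported NF-κB, and Lucia luciferase read with QUANTI-Luc luminescence reported IRF. Fold change values come from dividing each reporter signal by the mean of agonist-only control wells on the same plate, averaged over replicate plates with propagated errors.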
# [2] = tested on: RAW-Dual (murine macrophage reporter line); assay: IRF reporter (Lucia luciferase) activity fold change vs agonist alone; higher = enhanced IRF activity
# In short: as §1
# [3] = tested on: RAW-Dual (murine macrophage reporter line); assay: viability score (confluency relative to resting cells, overnight) (fraction); higher = more viable, active = viable (0.7 or more)
# In short: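 RAW-Dual macrophages in 384-well plates were exposed overnight to compound at 10 μM final. Confluency was imaged with IncuCyte, and two confluency masks were generated with IncuCyte software over all imaged wells. The viability score is confluency expressed relative to resting cells. Compounds were called viable if both masks exceeded 70% of resting cells.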
# [4] = agonist: CpG ODN 1826 0.5 ug/mL
Compound,"NF-kB reporter [1, 4]",NF-kB reporter ([1]; agonist: LPS 0.1 ug/mL),NF-kB reporter ([1]; agonist: MPLA […]),IRF reporter ([2]; agonist: 3'3'-cGAMP 10 ug/mL),IRF reporter ([2]; agonist: LPS 0.1 ug/mL),IRF reporter ([2]; agonist: MPLA […]),viability score [3]
Cc1ccccc1Oc1ccc(S(=O)(=O)N2CCCC2)cc1,0.68 ± 0.03,1.02 ± 0.14,0.922 ± 0.061,0.385 ± 0.018,1.03 ± 0.14,1.22 ± 0.26,0.953 (active)
CCC(=O)Nc1ccc(NC(=O)c2ccccc2OC)cc1,0.932 ± 0.086,1.04 ± 0.083,0.997 ± 0.064,1 ± 0.042,1.25 ± 0.087,0.969 ± 0.076,1.01 (active)
O=C(NCCCOc1cccc2cccnc12)c1cccnc1,0.892 ± 0.081,0.909 ± 0.077,1.11 ± 0.13,1 ± 0.049,1.17 ± 0.2,1.25 ± 0.39,0.989 (active)
O=C(C1=C(O)C(=O)N(c2nccs2)C1c1ccccc1)c1cc2ccccc2o1 (centres undefined),0.928 ± 0.054,1.57 ± 0.12,0.97 ± 0.062,0.664 ± 0.026,0.967 ± 0.19,0.885 ± 0.082,0.997 (active)
COC(=O)C(CCSC)NC(=O)c1cc(OC)c(OC)c(OC)c1 (centres undefined),1.08 ± 0.18,1.09 ± 0.096,1.1 ± 0.14,1.02 ± 0.031,0.923 ± 0.089,1.07 ± 0.12,0.712 (active)
COc1ncc(-c2ccc3nccc(-c4ccnnc4)c3c2)cc1NS(=O)(=O)c1ccc(F)cc1F,1.56 ± 0.067,1.79 ± 0.14,3.01 ± 0.16,0.389 ± 0.051,1.2 ± 0.1,2.66 ± 0.33,0.33 (inactive)
COc1ccc(C2N3CC4(C)CN2CC(C)(C3)C4=O)cc1 (centres undefined),1.03 ± 0.17,0.973 ± 0.093,0.947 ± 0.082,1.03 ± 0.027,1.32 ± 0.2,1.27 ± 0.15,1 (active)
NC(=O)CC[C@H](N)C(=O)O,0.931 ± 0.076,0.998 ± 0.096,0.982 ± 0.023,0.949 ± 0.082,0.998 ± 0.039,1.04 ± 0.11,1.01 (active)
COc1ccc(CN(CCN(C)C)c2ccccn2)cc1.O=C(O)C=CC(=O)O,0.857 ± 0.065,0.954 ± 0.051,1.01 ± 0.021,0.982 ± 0.054,0.915 ± 0.097,0.897 ± 0.07,1 (active)
COc1ccc(N2CC(C(=O)NCc3ccccc3C(F)(F)F)CC2=O)cc1 (centres undefined),1 ± 0.11,1.07 ± 0.085,0.935 ± 0.041,1.03 ± 0.051,1.2 ± 0.1,1.14 ± 0.29,1 (active)
COC(=O)C1C(c2ccccc2)C(C(=O)Oc2ccc(C(C)=O)cc2)C1c1ccccc1 (centres undefined),0.895 ± 0.069,0.939 ± 0.046,1.16 ± 0.1,0.908 ± 0.06,1.17 ± 0.1,1.28 ± 0.15,1.02 (active)
Cc1cc(C)nc(NC#N)n1,0.919 ± 0.072,0.966 ± 0.11,0.971 ± 0.061,0.776 ± 0.1,1.02 ± 0.13,1.18 ± 0.2,0.998 (active)
Ic1cccc(Cn2nnc(-c3ccccc3)n2)c1,0.76 ± 0.06,0.98 ± 0.048,1.38 ± 0.15,0.872 ± 0.04,1.28 ± 0.12,1.51 ± 0.18,1.01 (active)
CCCCCCOc1ccc(OC(=O)c2ccc(OC)cc2)cc1,0.826 ± 0.073,0.856 ± 0.072,0.913 ± 0.089,0.95 ± 0.037,1.37 ± 0.21,1.62 ± 0.26,1.04 (active)
CCOC(=O)C1=C(C)NC(C)=C(C(=O)OCC)C1c1ccco1,1.03 ± 0.09,1.01 ± 0.066,1.14 ± 0.087,0.82 ± 0.16,0.999 ± 0.12,0.888 ± 0.28,0.996 (active)
O=C(Nc1cccnc1)c1ccc(OC2CCOCC2)nc1,1.08 ± 0.37,0.97 ± 0.06,1 ± 0.063,0.912 ± 0.046,1.05 ± 0.13,1.3 ± 0.14,0.99 (active)
CCCOc1ccc(CCC(=O)O)cc1,1.38 ± 0.33,1.08 ± 0.075,0.985 ± 0.035,1.07 ± 0.23,1.11 ± 0.05,1.05 ± 0.1,1 (active)
CC(C)c1ccc2oc3nc(N)c(C(=O)O)cc3c(=O)c2c1,1.2 ± 0.16,1.23 ± 0.15,0.91 ± 0.052,0.858 ± 0.026,1.28 ± 0.32,1.16 ± 0.18,0.993 (active)
Cc1nc(N(C)C)nc(C)c1NC(=O)CC(C)C,0.95 ± 0.066,0.92 ± 0.075,0.837 ± 0.089,1.1 ± 0.055,0.967 ± 0.1,0.897 ± 0.39,1.01 (active)
O=C(Nc1ccc(F)c(F)c1)c1ccnc(OCC2CCOCC2)c1,1.15 ± 0.07,0.969 ± 0.084,0.908 ± 0.046,0.856 ± 0.051,1.16 ± 0.14,1.26 ± 0.36,0.995 (active)
CCN(CC)CCNc1ccc(CO)c2sc3ccccc3c(=O)c12 [Prestw-355],0.178 ± 0.01,0.705 ± 0.065,1.09 ± 0.14,0.408 ± 0.024,0.964 ± 0.13,1.97 ± 0.17,0.907 (active)
NCCCCC(NC(CCc1ccccc1)C(=O)O)C(=O)N1CCCC1C(=O)O (centres undefined),1.33 ± 0.32,0.955 ± 0.083,1.03 ± 0.088,0.947 ± 0.032,1.09 ± 0.13,1.02 ± 0.13,0.998 (active)
Cc1ccc(O)c([C@H](CCN(C(C)C)C(C)C)c2ccccc2)c1.O=C(O)[C@H](O)[C@@H](O)C(=O)O,0.67 ± 0.061,0.881 ± 0.081,1.26 ± 0.089,0.656 ± 0.042,0.951 ± 0.051,0.729 ± 0.073,0.979 (active)
Cc1cc(C)nc(Nc2ncc(O)n2-c2ccc(F)cc2)n1,1.11 ± 0.087,1.1 ± 0.13,1.01 ± 0.038,0.992 ± 0.074,1.04 ± 0.14,1.16 ± 0.27,0.991 (active)
O=S(=O)(c1ccccc1)N1CCOCC1,0.956 ± 0.057,0.992 ± 0.061,0.935 ± 0.071,0.981 ± 0.033,1.33 ± 0.21,1.15 ± 0.15,1 (active)
CCC(=O)Nc1ccc(S(=O)(=O)NCC2CCN(c3ncc(F)cn3)CC2)c(C)c1,1.06 ± 0.096,1.2 ± 0.096,1.04 ± 0.065,1.79 ± 0.1,1.21 ± 0.11,1.08 ± 0.093,0.986 (active)
CS(=O)(=O)Nc1cccc(F)c1,1.12 ± 0.088,1.08 ± 0.074,1.03 ± 0.061,1 ± 0.17,1.07 ± 0.14,1.07 ± 0.22,1 (active)
